Results on ten molecules are retold here after ChEMBL document CHEMBL1157539, “Thousands of chemical starting points for antimalarial lead identification” (Nature, 2010).

The term Inhibition denotes how much of the control response was suppressed. The low end stands for a response near the control, the high end for a response far below the control.

Molecules are shown by their SMILES.

What all share (assay type): functional
For experiment [1], the system named is Plasmodium falciparum. The experiment can be described thus: GSK_TCMDC: Inhibition of Plasmodium falciparum 3D7 in whole red blood cells, using parasite LDH activity as an index of growth. Test compounds present at 2uM.
Experiment [2] deals with Plasmodium falciparum. The experiment can be described thus: GSK_TCMDC: Inhibition of Plasmodium falciparum Dd2 in whole red blood cells, using parasite LDH activity as an index of growth. Test compounds present at 2uM.
Another experiment concerns HepG2. The experiment is described as follows: GSK_TCMDC: Percent inhibition of human HepG2 cell line. Test compounds present at 10uM.

Take `CCc1sc(N2CCN(C)CC2)nc1C(=O)NCCc1ccc(Cl)c(Cl)c1.O=C(O)C(F)(F)F`: the values for the Inhibition in the experiment with Plasmodium falciparum [1], in the experiment with Plasmodium falciparum [2] and in the experiment on HepG2 were 92%, 49% and 5%, respectively.
Regarding `Cn1cncc1C(=O)Nc1cccc(-c2ccc(-c3nc4cc(F)ccc4[nH]3)s2)c1`, the figures for the Inhibition in the experiment on Plasmodium falciparum [1], with Plasmodium falciparum [2] and in the experiment with HepG2 were 99%, 27% and 0%, respectively.
`Cc1cc2ccccc2c(CON2C(=N)N=C(N)NC2(C)C)c1C.Cl`: the Inhibition was found to be 93% in the experiment on Plasmodium falciparum [1], 31% in the experiment with Plasmodium falciparum [2] and 65% in the experiment on HepG2.
On to `C=C[C@]1(C)C[C@@H](OC(=O)CSC2CN3CCC2C3)[C@@]2(C)C3C(=O)CC[C@@]3(CC[C@H]2C)[C@@H](C)[C@@H]1O.Cl` (stereo not given in full), for which the Inhibition in the experiment on Plasmodium falciparum [1] was determined as 91%; in the experiment with Plasmodium falciparum [2], 75%; with HepG2, 18%.
As to `C=C(C)C1CC=C(CN2CCCC(n3ccc4cc(NC(=O)c5ccco5)ccc43)CC2)CC1` (stereo not given), the Inhibition amounted to 90% in the experiment on Plasmodium falciparum [1], 95% with Plasmodium falciparum [2] and 13% with HepG2.
Turning to `Cc1nc(N)nc(N)c1OCCCOc1cccc(Cl)c1Cl.Cl`, the Inhibition with Plasmodium falciparum [1] stood at 93%; in the experiment on Plasmodium falciparum [2], 95%; in the experiment with HepG2 it was 59%.
For `CCNC(=O)c1ccc(-n2nc(C)cc2-c2ccccc2)cc1`, the Inhibition in the experiment on Plasmodium falciparum [1] is given as 89%; in the experiment on Plasmodium falciparum [2], 54%; in the experiment with HepG2, 11%.
For the molecule `Cc1nc(O)c2c(ccc3ccc(CNc4ccc(C(=O)N[C@@H](CCC(=O)O)C(=O)O)cc4)cc32)n1`, the Inhibition is 89% with Plasmodium falciparum [1], 95% in the experiment on Plasmodium falciparum [2] and 32% with HepG2.
Consider `COc1ccc(CNC2CCN(C)CC2)cc1-c1ccc(S(=O)(=O)NC2CCC2)cc1.O=C(O)C(F)(F)F`, for which the figures for the Inhibition with Plasmodium falciparum [1], in the experiment with Plasmodium falciparum [2] and in the experiment with HepG2 were 98%, 76% and 58%, respectively.
Regarding `O=C(Nc1ccc(-c2nc3ccccc3[nH]2)cc1)c1cccc(S(=O)(=O)N2CCOCC2)c1`, the Inhibition turned out to be 89% in the experiment with Plasmodium falciparum [1], 43% in the experiment with Plasmodium falciparum [2] and 6% in the experiment with HepG2.
